Data as given in PubChem BioAssay (EPA / NIEHS).
The source made the active and inactive calls. How the source made its calls: active means hit-call score of the fitted dose curve at least 0.9, where 1 is the maximum; inactive means score below 0.9.

Read-out: UDP glucuronosyltransferase (UGT1A1), UGT1A1 (gene 54658)
Assay: LTEA_HepaRG_UGT1A1: Life Technologies and Expression Analysis (LTEA) Assay for UDP glucuronosyltransferase (UGT1A1) using HepaRG (AID 2283538)
Details: mRNA level, 48 h; actives raise or lower the signal
Method: LTEA_HepaRG is a cell based, multiplexed-readout assay that uses HepaRG, a human liver cell line, with measurements taken at 48 hours after chemical dosing on a 96-well plate.LTEA_HepaRG_UGT1A1 is one of 102 assay component(s) measured in the LTEA HepaRG cell culture assay. It is a marker of Steatosis/NR mediated metabolism.Data from the assay component LTEA_HepaRG_UGT1A1 was analyzed into 1 endpoint. This assay endpoint, LTEA_HepaRG_UGT1A1, was analyzed with bidirectional fitting relative to DMSO as the negative control and baseline of activity. Using a type of inducible reporter, measures of mRNA induction for gain or loss-of-signal activity can be used to understand regulation of transcription factor activity. To generalize the intended target to other relatable targets, this assay endpoint is annotated to the transferase intended target family, where the subfamily is glucuronosyltransferase.
A total of 1060 chemcials from the ToxCast library were tested in eight-point concentration-response experiments. Cell culture and cytotoxicity assays were conducted at Thermo Fisher Scientific's Custom Services facility (Madison, WI). A single lot of human HepaRG cells (Thermo Fisher Scientific, Frederick, MD) was used for the cell culture experiments. 96-well format collagen type I coated plates of human HepaRG cells were prepared using established methods. Briefly, cryopreserved HepaRG cells were thawed, plated at a density of approximately 100,000 cells/well in HepaRG Thaw, Plate, and General Purpose media (HPRG770, Thermo Fisher Scientific), and incubated for 48 hours. 0.5% DMSO was selected as vehicle control to balance the requisite need of DMSO in HepaRG cultures to maintain differentiation (for example, baseline metabolism, proportions of hepatocytes vs. cholangiocytes), while enabling further hepatic receptor pathway activation (for example, PXR and CAR) in response to chemical exposure. 48 hours after plating, the culture medium was replaced with HepaRG Serum-Free Incudtion Media. Cells were exposed to each test chemical in duplicate and maintained in CO2 incubators for another 48 hours. Chemical plates were thawed to room temperature and 200x concentrations of treatment groups were prepared. 8-point conentration-reponse curves were made with the highest exposure at 100 uM, followed by half-log dilutions, all in 0.5% DMSO. Each test plate contained variouse controls, induction positive controls (1mM phenobarbital), cytotoxicity positive controls ([…] aflatoxin B1), vehicle controls (0.5% DMSO), and total lysis controls (0.5% DMSO). Cell morphology images were taken using an Essen IncuCyte FLR automated microscope, with six 96-well plates imaged in about 24 minutes. Images were captured and exported and JPEG files. Spent culture media was transfered to black-well plates for the LDH assay, and remaining media was sorted at -80 C for later use. Cells were treated with RLT buffer and frozen until shipped for gene expression analysis. Total RNA was isolated from the cell suspension in 75 uL of Buffer RLT (Qiagen, Germantown, MD 20874) by Quintiles/Expression Analysis (Durham, NC) using a custom isolation procedure. Total RNA from each plate well was transferred to a preamplification plate. Fluidigm's 96.96 Dynamic ArrayTM (Fluidigm, Amsterdam, the Netherlands) technology was used for gene expression analyses by quantitative reverse transcription polymerase chain reaction (qRT-PCR, performed by Quintiles/Expression Analysis, Durham, NC)89. Standard TaqManTM Assays (Applied Biosystems/ThermoFisher Scientific, Foster City, CA) were used to assess the expression of 93 genes selected based on their selectivity and sensitivity to important hepatic receptors known to be modulated by environmental chemicals; importance in human hepatocyte functionality; and hepatotoxicity. […]

SMILES | outcome | AC50
Cc1cccc2ccccc12 | inactive | 
O=C(OCCCCCCOC(=O)c1ccccc1)c1ccccc1 | inactive | 
CCCCCCCCCCCC[N+](C)(C)C |  | 88.3 µM (active)
COCC(C)OCC(C)OCC(C)O (stereo not given) | inactive | 
CC[C@H](NC(=O)c1cc(F)ccc1NS(=O)(=O)c1cccc2cccnc12)c1ccccc1 |  | 11.1 µM (active)
CCCCCCCCCC(=O)O | inactive | 
CCCCOC(=O)c1ccc(O)cc1 | inactive | 
O=C=NCCCCCCN=C=O | inactive | 
O=C(O)Cc1cc(I)c(Oc2ccc(O)c(I)c2)c(I)c1 |  | 95.7 µM (active)
COc1cc(C(=O)NC2CCN(C)CC2)ccc1Nc1ncc2c(n1)N(C1CCCC1)CC(F)(F)C(=O)N2C |  | 21 µM (active)
CC(C)(O)c1ccc(CNC(=O)c2cccnc2Oc2ccc3nonc3c2)cc1 |  | 9.41 µM (active)
CC(C)(C)c1csc(-c2cc3cc(OCc4ccccc4CC(=O)O)ccc3o2)n1 |  | 85.5 µM (active)
CO[C@H]1/C=C/O[C@@]2(C)Oc3c(C)c(O)c4c(O)c(c(/C=N/N5CCN(C)CC5)c(O)c4c3C2=O)NC(=O)/C(C)=C\C=C\[C@H](C)[C@H](O)[C@@H](C)[C@@H](O)[C@@H](C)[C@H](OC(C)=O)[C@@H]1C |  | 0.395 µM (active)
O=C(O)c1ccccc1C(=O)OCc1ccccc1 |  | 24.3 µM (active)
Clc1ccccc1C(c1ccccc1)(c1ccccc1)n1ccnc1 |  | 28 µM (active)
Cc1c2ccccc2c(C)c2c1ccc1ccccc12 |  | 0.714 µM (active)
CC(=O)N1CCN(c2ccc(OC[C@H]3CO[C@](Cn4ccnc4)(c4ccc(Cl)cc4Cl)O3)cc2)CC1 |  | 11.6 µM (active)
CCCCCCCCN(C)CCCCCCCC | inactive | 
CN(C[C@@H](CC[N+]12CCC(C3CCCCC3)(CC1)CC2)c1ccc(Cl)c(Cl)c1)C(=O)c1cc(C(F)(F)F)cc(C(F)(F)F)c1 |  | 6.65 µM (active)
CCCCCCCCCCCCO | inactive | 

SMILES | outcome | AC50
CCCCOC(=O)CC(CC(=O)OCCCC)(OC(C)=O)C(=O)OCCCC | inactive | 
CN1C(=O)CC[C@H]1c1cccnc1 | inactive | 
OC12N=C(c3ccccc3)SC1Cc1cc(Cl)ccc12 (stereo not given) |  | 2.54 µM (active)
NCc1cccc(C2CCN(C(=O)c3ccc(C#Cc4ccccc4F)o3)CC2)c1 |  | 86.3 µM (active)
CC(O)CC(C)(C)O (stereo not given) | inactive | 
CCN(CC)C(=O)c1cc(S(=O)(=O)Cc2ccccc2)c(N2CCC(c3ccccc3)CC2)cc1N(CC)CCN(C)C |  | 19 µM (active)
CCCCCc1ccc(N)cc1 | inactive | 
CN(C)c1ccc(C(=C2C=CC(=[N+](C)C)C=C2)c2ccc(N(C)C)cc2)cc1 |  | 16.8 µM (active)
O=C1O[C@H]([C@@H](O)CO)C(O)=C1O | inactive | 
Clc1cc(Cl)c2c(c1)N=C1CCCCCN1C2 | inactive | 
O=C1CCC(C2CCCCC2)CC1 | inactive | 
c1ccc2ccccc2c1 |  | 17.4 µM (active)
c1ccc2n[nH]nc2c1 | inactive | 
CC/C(=C(/CC)c1ccc(O)cc1)c1ccc(O)cc1 |  | 93.9 µM (active)
CC(C)(c1cc(Br)c(O)c(Br)c1)c1cc(Br)c(O)c(Br)c1 |  | 78.2 µM (active)
CC[C@@H]1C[C@H](N(Cc2cc(C(F)(F)F)cc(C(F)(F)F)c2)C(C)=O)c2cc(C(F)(F)F)ccc2N1C(=O)OC(C)C |  | 0.546 µM (active)
Cc1ccc2oc(CN(Cc3ccccc3)C(=O)Nc3c(F)cc(F)cc3F)c(-c3ccc(Cl)cc3)c2c1 | inactive | 
CC(C)(C)c1cc(/C=C2\SC(N)=NC2=O)cc(C(C)(C)C)c1O |  | 93.5 µM (active)
CCO[Si](CCCNC(N)=O)(OCC)OCC | inactive | 
O=c1ccc2ccccc2o1 |  | 65.4 µM (active)
